# Assay outcomes deposited in PubChem BioAssay by National Center for Advancing Translational Sciences (NCATS).
# FMDV antiviral: FMDV antiviral activity by firefly signal; FMDV antiviral cell assay, firefly luciferase signal; Potency, µM (series often up to 57.5 µM), most hits filed as inhibitors; 0.23% of 120,000 active; AID 1745856; also: nearly all actives have a fitted effect of over 60% in size
# FMDV RLuc: FMDV antiviral activity by Renilla signal; Potency, µM (top dose mostly 57.5 µM), hits mostly inhibitors; 0.32% of 120,000 active; AID 1745857; FMDV replicon cells, Renilla luciferase signal; also: nearly all actives have a fitted effect of over 55% in size
# Numbers stand for hits; n = inactive; u = inconclusive; [ ] = remark or other dose. Compounds with a hit are over-represented: about 0.4% of the library has one in this group of screens. Calls follow the shape of the full dose curve.
SMILES,FMDV antiviral,FMDV RLuc
Cc1ccc(C)c(-c2cc(C(=O)O)c3ccc(C)c(C)c3n2)c1,n,n
Fc1ccccc1NC(=S)NCCC(c1ccccc1)c1ccccc1,n,n
N#C/C(=C/c1ccc2ncccc2c1)c1nc2ccccc2[nH]1,n,n
O=C(CSc1nc2ccccc2c(=O)n1CCc1cccs1)N1CCCCC1,n,n
COCCn1c(SCC(=O)c2ccccc2OC)nnc1-c1ccc(Cl)cc1,n,n
COc1ccc2c(=O)c(-c3ccc(OC)c(OC)c3)c(C(F)(F)F)oc2c1,n,n
CCc1nc2ccccc2c(C(=O)OCC(=O)N2CCCC(C)C2)c1C (stereo not given),n,n
COc1ccccc1CC(=O)N1CCN(c2nc(-c3ccc(Cl)cc3)no2)CC1,u,7.1µM
O=C(Nc1ccc(S(=O)(=O)N2CCCCC2c2cccnc2)cc1)c1ccc(Br)cc1 (stereo not given),25µM,u
COc1ccc(C(=O)Nc2nnc(SCc3cc(=O)c4cc(C)cc(C)c4[nH]3)s2)cc1,n,n
COc1cc(CN(C(=O)c2ccc(OC(C)C)cc2)c2ccccn2)cc(OC)c1OC,u,10µM
COc1ccc(C(=O)Nc2nc(-c3nnn(-c4ccccc4Br)c3C)ns2)cc1,14µM,14µM
COc1ccc(/C=C\c2onc(C)c2S(=O)(=O)N2CCC(C(=O)Nc3ccc(F)cc3F)CC2)cc1,31.6µM,28.2µM
CC(=O)C1=C(C)Oc2ncn3nc(COc4cccc(C)c4C)nc3c2C1c1ccco1 (stereo not given),n,n
COc1ccc(NC(=O)COc2ccccc2Cl)c2cccnc12,11µM,10µM
CCC(Oc1ccc(F)cc1)C(=O)Nc1cc(-c2ccc(C)cc2)no1 (stereo not given),n,n
COC(=O)c1ccoc1COC(=O)Cc1coc2cc(C)c(C)cc12,n,n
CCc1cc2c(=O)c(-c3nncn3-c3ccccc3)coc2cc1OCC(=O)NCCCC(=O)O,n,n
Cc1cc(N(C)C)nc(Nc2ccc(NC(=O)Nc3ccc(F)cc3)cc2)n1,n,n
COc1ccc(-c2nnc(SCc3cc(=O)c4cc(C)cc(C)c4[nH]3)n2C)cc1,u,4µM
CCN(CC)C(=S)Sc1ccc([N+](=O)[O-])cc1,2µM,n
Cc1cc(/C=C(\C#N)c2cccc(C(F)(F)F)c2)c(C)n1C,n,n
CCOc1ccc(CCNc2ncnc3onc(C)c23)cc1OCC,3.2µM,2.5µM
CC(c1cc2ccccc2o1)N(C)S(=O)(=O)c1ccccc1 (stereo not given),n,n
CCOC(=O)c1sc2nc(C(C)N3CCCCC3)[nH]c(=O)c2c1C (stereo not given),n,n
SMILES,FMDV antiviral,FMDV RLuc
CCCCOC(=O)c1ccc(NC(=O)c2ccc3c(c2)CCN3S(=O)(=O)c2ccccc2)cc1,n,n
CC1(C)CC(=O)c2cc(C#N)c(=O)n(-c3cccc(F)c3)c2C1,n,n
COc1ccc(/C=C\c2onc(C)c2S(=O)(=O)N2CCC(C(=O)Nc3ccc(C)c(F)c3)CC2)cc1,n,n
CC(C)NC(=O)/C(C#N)=C\c1ccc(O)cc1,n,n
CCCOc1cc(S(=O)(=O)NC(CC)CO)ccc1Cl (stereo not given),n,n
COc1nc(C(=O)NC2(c3ccccc3)CCC2)cc2ccccc12,u,4.5µM
CCCCc1nc(NCC2CCCO2)c(C#N)c2c1CCCC2 (stereo not given),n,n
CCOC(=O)N1CCN(c2ncc3c(n2)CC(c2ccc(OC)c(OC)c2)CC3=O)CC1 (stereo not given),n,n
O=C(Nc1ccc(Oc2ccccc2)cc1)c1cccc(CN2CCCC2=O)c1,u,7.9µM
CCOc1ccc(-c2cc(C(=O)O)c3ccccc3n2)cc1OCC,n,20µM
CCc1ccc(-c2nc3cc(NC(=O)c4ccc(C)c(C)c4)ccc3o2)cc1,n,n
O=C(Nc1ccccc1)c1cn(Cc2ccccc2)nn1,n,n
COc1cccc(NC(=O)CN(C)S(=O)(=O)c2ccc3nc(C)sc3c2)c1,n,n
CCS(=O)(=O)c1ccccc1C(=O)N1CCN(c2nc3ccccc3s2)CC1,11µM,n
CCCn1c(-n2nc(C)cc2C)nc2c1c(=O)n(CCc1ccccc1)c(=O)n2C,n,u
Cc1nc(-c2ccc(CCNC(=O)c3nccnc3N)s2)cs1,n,u
CC(C(=O)Nc1sc2c(c1C#N)CCCCC2)n1cnc2c1c(=O)n(C)c(=O)n2C (stereo not given),u,14.1µM
Cc1cccc(C)c1-n1nnnc1SCn1nnc2ccccc2c1=O,20µM,17.8µM
C[C@H]1O[C@@H](O[C@H]2CC[C@@]3(C)[C@H](CC[C@@H]4[C@@H]3C[C@@H](O)[C@]3(C)[C@@H](C5=CC(=O)OC5)CC[C@]43O)C2)C[C@H](O)[C@@H]1O[C@H]1C[C@H](O)[C@H](O[C@H]2C[C@H](O)[C@H](O[C@@H]3O[C@H](CO)[C@@H](O)[C@H](O)[C@H]3O)[C@@H](C)O2)[C@@H](C)O1,n[11.5 µM],n
O=C(C1CCC(CNS(=O)(=O)c2ccc(Br)s2)CC1)N1CCN(c2ccc(F)cc2)CC1 (stereo not given),u,6.31µM
CCOC(=O)c1ccc(Oc2nc(C)nc3c2oc2ccccc23)cc1,n,n
O=C(Nc1nc(C23CC4CC(CC(C4)C2)C3)cs1)c1ccc(=O)[nH]c1,n,n
CCC(CC)NC(=O)CCc1ccc(S(=O)(=O)N2CCCCC2)cc1,n,n
O=C(CSc1cnc2ccccc2n1)c1ccc2c(c1)OCCO2,n,n
CCCc1cc(NCc2cccnc2)n2ncc(-c3ccccc3)c2n1,n,n
COC(=O)c1cc(-c2ccc(Cl)cc2)nc2onc(C)c12,n,n
CCOc1ccccc1NC(=O)CN(C)S(=O)(=O)c1ccc2nc(C)sc2c1,u,31.6µM
